Screens deposited in PubChem BioAssay by National Center for Advancing Translational Sciences (NCATS).
Hits are enriched below; roughly 19% of the tested compounds scored in any of these assays.
IL-1B inflam inh = inflammasome signaling inhibition, IL-1 beta readout. AID 743279. activity change, % at 57.5 µM. 4.7% of 360,000 active. THP-1 LPS/ATP IL-1B secretion, AlphaLISA, 16 h; active compounds read low; in the data active means activity change below about -50%; inconclusive means mostly about -30% to -49%
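Secreted IL-1B measured by AlphaLISA bead assay after 16 h compound exposure of THP-1 cells; compounds (final up to 57.5 uM) added 1 h before LPS (250 ng/mL) and ATP (1.25 mM) stimulation; lower signal means less secretion.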
DT40 TDP1 CPT = DT40-hTDP1 cell growth loss with CPT. 12% of 420,000 active. AID 686979. Potency, µM (highest dose often 46.2 µM), for inactives: at the top dose activity change, negative = growth inhibition, hits mostly inhibitors. chicken DT40 Tdp1-/-;hTDP1 cells + 20 nM CPT, ATP luminescence, 48 h; further: potency means the concentration at half of the fitted maximal effect; nearly all actives have a fitted effect of over 55% in size
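Chicken DT40 Tdp1-/- cells complemented with human TDP1, 400 cells/well, exposed to compounds plus 20 nM camptothecin for at least 48 h at 37 C; viability read as ATP content by CellTiter-Glo luminescence.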
HT1080-NT tox = kills 2HG-producing HT-1080-NT fibrosarcoma cells; 1.6% of 360,000 active; AID 686970; HT-1080-NT fibrosarcoma viability, CellTiter-Glo ATP luminescence, 48 h; Potency, µM (top dose mostly 46.1 µM), inactives show top-dose activity, negative = less viability, most hits filed as cytotoxic;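 further: NT is the 2HG producing partner of a matched IDH1 knockdown line; potency means the concentration at half of the fitted maximal effect; 0% = DMSO-treated cells and -100% = media-only wells without cells; nearly all actives have a fitted effect of over 55% in size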
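HT-1080-NT; 750 cells/well; 5% FBS RPMI; 48 h compound, 37 degrees C; CellTiter-Glo luminescence; curve fitting and curve-class assignment.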
HT1080 IDH1KD tx = HT-1080 IDH1 knockdown cell toxicity (counter line) | Potency, µM (highest dose often 46.1 µM), for the others: at the highest dose activity, negative = toxicity, actives largely listed as cytotoxic | HT-1080 IDH1 knockdown viability, ATP luminescence, 48 h | AID 686971 | 2% of 360,000 active;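 further: potency means the concentration at half of the fitted maximal effect; 0% = DMSO wells and -100% = cell-free medium wells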
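Using the IDH1-knockdown HT-1080 line run in the same batch and compound series as the NT line, viability after 48 h at 37 °C was determined by CellTiter-Glo luminescence and expressed as % activity.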
TDP1 cell noCPT = qHTS for Inhibitors of human tyrosyl-DNA phosphodiesterase 1 (TDP1): qHTS in cells in absence of CPT; Potency, µM (top dose mostly 46.2 µM), without a hit: top-dose activity change, negative = growth inhibition, most hits filed as inhibitors; AID 686978, 2013; DT40 Tdp1-/- hTDP1 cells, no CPT, ATP luminescence, 48 h; 15% of 420,000 active; further: potency means the concentration at half of the fitted maximal effect; nearly all actives have a fitted effect of over 55% in size
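Readout: luminescence from CellTiter-Glo after 30 min in the dark at RT. Cells: DT40 Tdp1-/- with stable hTDP1, 400/well. Exposure: compounds alone, ≥48 hr, 37 °C.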
The depositor's hits bear a star; ? = inconclusive; nt = not tested or not shown; ! = a repeat was not active; [ ] = dose if it differs, or a comment. Unless noted, the call rests on the fitted dose curve; in most records, active means well fitted curve in the direction sought with a large enough effect; inconclusive means small, poorly fitted or top-dose-only effect, or another doubt; inactive means no such curve, though single readings can be large; an effect the other way counts as inactive or inconclusive. Unless noted, on the % scale 0 is the no-effect control and ±100 the full control effect.

SMILES	IL-1B inflam inh	DT40 TDP1 CPT	HT1080-NT tox	HT1080 IDH1KD tx	TDP1 cell noCPT
CCCCCn1c(=O)[nH]c2cc(C(=O)N3CCN(c4cccc(C)c4)C(C)C3)ccc2c1=O (stereo not drawn)	nt	21µM*	nt	nt	9.2µM*
CC1(c2ccccc2)NC(=O)N(CC(=O)NC(=O)NC2CCCC2)C1=O (stereo not drawn)	20	1%	-7%	-13%	0%
NS(=O)(=O)c1cccc(NC(=O)COC(=O)CCc2ccccc2)c1	6	3%	12%	?	-5%
CC(=O)c1ccc(NC(=S)N2c3ccccc3CC2C)cc1 (stereo not drawn)	7	-27%	-1%	1%	-6%
CCCCN(CCCC)CCCOC(=O)c1ccc(N)cc1	7	-3%	0%	-6%	?
CN(C)C/C(Cl)=C(\Cl)c1ccccc1	-5	5.2µM*	0%	9%	5.2µM*
CCNC(=S)N1CCC(C(=O)c2ccc(Cl)cc2)CC1	0	?	2%	4%	?
c1ccc(-c2csc3ncnc(Sc4nnnn4-c4ccccc4)c23)cc1	nt	?	nt	nt	10µM*
Cc1nn(-c2ccccc2)c(C)c1/C=N/NC(=O)c1cc(C23CC4CC(CC(C4)C2)C3)[nH]n1	29	?	?	?	?
CCN(CC)c1ccc(NC(=O)c2ccccn2)cc1S(=O)(=O)Nc1ccccc1OC	-20	16µM*	0%	-15%	21µM*
CCOc1cc(N2CCOCC2)c(OCC)cc1NC(=O)Cn1nc(C)c([N+](=O)[O-])c1C	-2	-9%	4%	3%	?
CCCCCCCCCCCCCCCC[n+]1cccc(C(=O)N(CC)CC)c1	-63*	2.9µM*	?	21µM*!	2.6µM*
CCCn1c(N)c(Sc2ccc([N+](=O)[O-])cc2)c(=O)n(CCC)c1=O	-16	-14%	-5%	-4%	?
COc1ccc(C2c3ccc(O)cc3Oc3ncn(CCN4CCOCC4)c(=N)c32)cc1 (stereo not drawn)	?	?	-11%	-4%	-21%
O=C(Nc1nc2ccccc2[nH]1)c1cccc(F)c1	24	?	-28%	?	16µM*
O=C1NC[C@H](CCCCN2C[C@H](Cc3ccc(O)cc3)N(CC3CCCCC3)C(=O)C2=O)N(Cc2ccccc2)C1=O	16	-1%	18%	25%	-21%
CCCCN(C)CCCNC(=O)C1CCN(c2nc3ccc(CC)cc3s2)CC1	nt	6.5µM*	nt	nt	5.8µM*
COCC(=O)Nc1cc(C(=O)N2CCc3ccccc3C2)c2c(c1)nc(-c1ccncc1)n2C	nt	2%[9.04 µM]	nt	nt	-12%
Cc1cccc(-c2noc(CCC(=O)Nc3ccccc3)n2)c1	12	?	-23%	-10%	?
COc1ccccc1CCC(=O)OCC(=O)c1c(N)n(CC(C)C)c(=O)n(C)c1=O	32	?	1%	-9%	-9%
CCOCC(=O)Nc1cc(S(=O)(=O)N2CCOCC2)ccc1N1CCCCC1	8	15µM*	12%	2%	16µM*
Cc1ccccc1C(=O)Nc1ccc2nc(N3CCCCC3)cc(C)c2c1	nt	?	nt	nt	21µM*
CCOc1cc(OCC)cc(C(=O)Nc2cccc(-c3nc4ccccc4[nH]3)c2)c1	nt	10µM*	nt	nt	6.5µM*
O=C(CC1CCCCC1)NCc1nc(-c2ccccc2)no1	33	-5%	?	13%	-2%
COc1cc(NC(=O)c2ccc(F)cc2)c(OC)cc1Cl	7	-24%	-6%	-11%	-8%
SMILES	IL-1B inflam inh	DT40 TDP1 CPT	HT1080-NT tox	HT1080 IDH1KD tx	TDP1 cell noCPT
O=[N+]([O-])c1nn(-c2ccccc2)[n+]([O-])c1N1CCN(c2ccccc2F)CC1	-7	-18%	-2%	-4%	-7%
Cc1ccc(Nc2cc(C)nn2-c2nc(C)cc(C)n2)cc1	-28	5.8µM*	?	?	5.8µM*
CCOc1cc(N2CCOCC2)c(OCC)cc1NC(=O)Cc1ccc(OC)c(OC)c1	0	?	-1%	1%	23µM*
CC1=C(C(=O)OCC2CCCO2)C(c2ccccc2OC(C)C)C2=C(CC(c3ccco3)CC2=O)N1 (stereo not drawn)	-10	-30%	1%	4%	?
CN(C)c1oc(-c2ccccc2Cl)nc1C#N	0	-21%	24%	3%	?
COc1cc2ccccc2cc1C(=O)N1CCN(c2nc3c(C)cc(C)cc3s2)CC1	nt	?	nt	nt	18µM*
Cc1ccc(S(=O)(=O)N2[C@@H](c3ccccc3)C(C(=O)O)=CC[C@H]2c2ccc(Cl)cc2)cc1	13	-1%	-1%	-15%	-1%
O=C(Nn1c(C2CCC2)nc2ccccc2c1=O)c1cccs1	1	-8%	6%	-2%	-9%
CC1=C(c2ccc(F)cc2)S(=O)(=O)N=C1N1CCC(C(=O)NCCc2ccccc2)CC1	nt	15%	nt	nt	0%
Cc1ccc(C(=O)NCC(c2ccco2)S(=O)(=O)c2ccc(Cl)cc2)cc1C (stereo not drawn)	nt	16µM*	nt	nt	21µM*
Cc1cc(/C=N/NC(=O)c2ccccc2F)c(C)n1-c1ccccc1	-25	-18%	-11%	0%	2%
Cc1ccc(S(=O)(=O)Nc2ccc(N3CCOCC3)cc2)cc1	12	-16%	3%	1%	-3%
Cc1cc(C(=O)COc2ccccc2[N+](=O)[O-])c(C)n1C1CC1	2	23µM*	-25%	-11%	?
Cc1cc(C)n(CC(C)(O)c2ccccc2)n1 (stereo not drawn)	26	-6%	1%	-1%	-16%
COc1ccc2c(c1)c(C(=O)N/N=C/c1ccc(OC)c(OC)c1)c(C)n2C	-11	18µM*	11%	13%	12µM*
N/C(=N\OC(=O)C(c1ccccc1)c1ccccc1)c1ccncc1	-14	-4%	0%	-1%	29µM*
O=c1c(-c2ccc(Cl)cc2)nc2cnc(N3CCOCC3)nc2n1Cc1ccc(F)cc1	nt	2%	nt	nt	23%
O=C(Cc1ccc(-n2cccc2)cc1)NCc1cccs1	34	0.82µM*	2.3µM*	2.6µM*	1µM*
Cn1c(=O)c2c(nc(N/N=C/c3ccc(OC(=O)c4ccco4)cc3)n2Cc2ccccc2)n(C)c1=O	32	12µM*	-8%	-4%	8.2µM*
COC[C@@H]1CCCN1c1ccc2c(c1)O[C@H](COCc1ccccc1)CN([C@@H](C)c1ccccc1)S2(=O)=O	20	2.6µM*	-6%	2%	3.7µM*
CN(C)c1oc(-c2ccccc2Cl)nc1S(=O)(=O)c1ccccc1	-17	?	11%	-5%	21µM*
